Reference: the supplement of paper PMC3334620
Whole data set: some 33,000 sequences, median “E-score (-0.5 to 0.5)” near -0.054, cut for the highest 2% near 0.35. The full list was thinned out, with the highest values kept by preference.

Biological target: T1, Stb5 (UniProt P38699)
T1 sequence: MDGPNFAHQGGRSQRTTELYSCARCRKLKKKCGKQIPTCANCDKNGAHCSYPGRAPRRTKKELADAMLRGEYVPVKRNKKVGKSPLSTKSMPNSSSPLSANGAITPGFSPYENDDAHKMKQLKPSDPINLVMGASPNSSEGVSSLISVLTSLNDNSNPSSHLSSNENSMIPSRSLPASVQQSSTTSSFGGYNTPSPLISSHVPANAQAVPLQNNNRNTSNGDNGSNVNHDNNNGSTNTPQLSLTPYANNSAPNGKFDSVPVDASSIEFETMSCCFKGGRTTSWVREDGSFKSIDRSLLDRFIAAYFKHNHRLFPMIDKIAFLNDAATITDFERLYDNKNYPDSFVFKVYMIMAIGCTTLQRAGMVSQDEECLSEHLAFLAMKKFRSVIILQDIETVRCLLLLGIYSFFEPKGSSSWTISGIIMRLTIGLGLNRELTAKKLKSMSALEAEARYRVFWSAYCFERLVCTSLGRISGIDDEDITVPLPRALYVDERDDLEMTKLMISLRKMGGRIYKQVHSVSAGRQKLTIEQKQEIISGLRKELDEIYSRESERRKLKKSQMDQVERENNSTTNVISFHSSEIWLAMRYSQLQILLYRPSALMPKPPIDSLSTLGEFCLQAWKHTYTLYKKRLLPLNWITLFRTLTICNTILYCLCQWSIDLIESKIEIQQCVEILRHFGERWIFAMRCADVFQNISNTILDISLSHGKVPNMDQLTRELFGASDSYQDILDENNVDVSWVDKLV
Experiment: PBM E-score (8-mer binding enrichment) (E-score (-0.5 to 0.5)); higher = stronger / more preferred TF binding
Settings: protein concentration: 200 nM; construct: GST-full length
Protocol: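 Universal 'all 10-mer' protein binding microarrays (Agilent AMADID 015681) probed with GST-tagged S. cerevisiae TFs (full-length or DBD) made by in vitro transcription/translation (PURExpress), about 100-200 nM. Bound TF was detected with fluorescent anti-GST. Each ungapped 8-mer (which stands for itself and its reverse complement) is scored by the PBM enrichment score (E-score), a modified Wilcoxon-Mann-Whitney statistic from -0.5 to +0.5, computed with the Universal PBM Analysis Suite. Scale: above 0.35 generally sequence-specific binding.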

Sequence	PBM E-score
CAGAGTGG	-0.19
CAGGCCCG	0.109
TATCCCGA	0.18
ATAGACCA	-0.188
CCGCCGGC	0.421
AACGGACT	0.38
ATCGGCAT	0.363
GGTTGTCA	-0.0232
CGAAAGAG	-0.0144
ATACTCCA	-0.199
CGCTATTA	0.357
GGCCCCGA	0.23
ATATCGGA	0.166
ATGGCAAA	-0.0403
TCCCGCCA	0.205
AATCTTGG	-0.0505
CTGTCGGA	0.349
CAGCGGGC	0.224
CTCCCTAC	-0.0607
ACCGACGT	0.355
GGCCCGCC	0.303
CAACGAAC	0.079
ATACCGTG	0.249
TAGATTGA	0.0223
CGCCTTAA	0.0389

Sequence	PBM E-score
CCCGGGTC	0.352
TGCTGCAA	-0.177
CTGGTTAA	-0.102
AGGCTCCG	0.246
ATGCCGAG	0.147
ACCAGATC	-0.153
CGACGGAA	0.262
GGGTGACA	0.0889
CGCGGCGC	0.318
CTCAATCA	-0.00421
CCGCCGCG	0.363
GCTGGAAA	-0.0514
CGCGGCTA	0.3
CGCCCCGA	0.328
CTCTCCGC	0.0985
GAAGTTCA	-0.189
GGGGTATA	0.26
AAGCCCCG	0.431
CATCTCCG	0.276
CAGGCCGG	0.11
CGGCCATA	0.376
AATCCGGG	0.233
AGCCTTAA	-0.0403
GCCCAAGA	-0.114
GATGCAGC	0.0949

Sequence	PBM E-score
GCATAAGC	0.0731
CGGTGTCA	0.471
CACAATGA	-0.244
AGCGGCAT	0.401
GCAACTTA	-0.0671
AACCGCGA	0.272
CGCGGGGA	0.305
GACGGACC	0.316
AACCGGAC	0.28
ACTGCGGC	0.168
ACCCCGGT	0.356
ACGGGGCA	0.159
ACGTTGTA	-0.0486
AATCAATT	-0.151
AGTCGGTC	0.259
ACACCCGG	0.234
AGCTGTGA	-0.266
CAAGCGGA	0.223
AAATCCCG	0.411
CCACCGGC	0.322
AATCCCGA	0.394
AATCTGCA	-0.273
CGTATTAC	0.188
AGAGGCGG	0.253
GGACGGTA	0.241

Sequence	PBM E-score
CGTCGGGA	0.337
GGGGCCGA	0.158
CACCGCAA	0.368
CGTGTAAC	0.134
AGGCGGGA	0.234
TAAGCCCA	0.0396
CCATGGGC	-0.0701
ATATCCGC	0.402
CGCAGAGC	-0.0211
CCTAGGTC	-0.15
AAGCCCTT	-0.131
CAAACACA	-0.126
AAATACCC	0.279
ACGCCTAG	-0.0889
GAGAGGCC	-0.0937
ATAGAATA	-0.0414
CGGCAATA	0.454
CCAGAAGC	0.0499
CGGAGTGA	0.391
ATCCCCCC	-0.0842
CGCTAAGC	0.0898
ACACCGCG	0.444
AATCCCCG	0.452
GGGTGTCA	-0.073
AACCCGTG	-0.0372

Sequence	PBM E-score
ATATCCGA	0.37
ACAGCACT	-0.196
CTACATGC	-0.179
GAGTTTAC	0.115
ATCGGGCC	0.297
CACCGAAC	0.366
GCCACCGA	0.139
CCGACGCC	0.315
AATCACTA	-0.155
ATTAAGAA	0.0289
AAAATCCG	0.345
CGGTGTTC	0.399
ACGGCACC	0.175
CAGAATCC	-0.0711
AACCCCAT	0.156
CATTACCG	0.205
TACGCAGA	-0.163
TAGCCGGA	0.279
ACGGATAT	0.367
ATCAACGA	0.0713
AGGACCAA	-0.115
AGGAGTCA	-0.194
CCGTCGGC	0.377
AGGGCTTA	0.12
ATTTGCAC	-0.273

Sequence	PBM E-score
GGTTCCGA	0.126
GGTTGTAA	0.0915
ACCGCCAG	0.368
CTGAATCA	-0.177
AGCGGCCT	0.377
ATAAAGCG	0.236
ACAGACCC	-0.00703
CGGATGTC	0.223
CGGCTCTC	-0.0773
CACCGGAA	0.293
AGCGGACC	0.359
ATTCGCAC	0.00083
ATCCGCTA	0.155
ATCGGCGA	0.272
CAGATCGG	0.29
AAAGGCCC	0.274
ACTCTAAA	0.01
ATACCGCG	0.33
AGGGGATA	0.0586
ACCAGCGA	0.0766
CCGCCGCC	0.361
ATGCGGGC	0.087
GATGAGAC	-0.136
ATGGTCAG	-0.183
TGGTACCA	-0.0919

Sequence	PBM E-score
TCGGCCCA	0.105
ACCGGCAT	0.337
ACCTCTAT	-0.163
CACGCCCG	0.0876
CGACACCG	0.371
ACGGTTCG	0.0226
CGGTCCAA	0.186
AGGGCAGG	-0.205
AAGTTCCG	0.373
ATCCGACC	0.262
CCGCTCCC	0.247
CATGCCCG	0.122
ACGGGAAT	0.371
ACCCCAAA	-0.179
ACTCCGTA	0.35
ACCACCAG	-0.148
ATACCCCC	0.351
AGAGATAT	-0.194
AAGGCCGG	0.407
AAAGAGAA	-0.00974
TCCAGAGA	-0.208
CCGCCCGG	0.344
